“And” between values parts separate entries of the source, which are not always exact repeats. Equal values may be shown once. About 83,000 compounds went through this panel and 20% of them were active in at least one assay; those are over-represented in the sample as a whole.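 The test compound was applied at a single concentration to cells in 96-well plates for 48 hours, and percent growth was recorded.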 Unmarked numbers belong to inactive results. The source made the active and inactive calls. How the source made its calls: active means growth percent below 10; inactive means the rest.

Assay in all cases: NCI-60 one-dose screen, 48 h (100 = growth as untreated, 0 = no growth, -100 = all killed)
One test concerns T-47D breast. The note with it: 10 µM unless noted.
The test system of a further test is BT-549 breast. The note with it: 10 µM unless noted.
In a further test the test system is MDA-MB-435 melanoma. The note with it: 10 µM unless noted.
The subject of a further test is SW-620 colon. The note with it: 10 µM unless noted.
The next test deals with MCF7 breast.
A further test concerns HCT-116 colon. The note with it: 10 µM unless noted.
Another test relates to HCC-2998 colon. The note with it: 10 µM unless noted.
In a further test the test system is KM12 colon. The note with it: 10 µM unless noted.

On to `Cc1c(C(=O)Nc2ccccc2F)sc2c(=O)[nH]cnc12`, for which the growth in the test with T-47D breast is 90%; in the test with BT-549 breast, 85.3%; with MDA-MB-435 melanoma, 6.84% (active); in the test with SW-620 colon, 76.8%; with MCF7 breast (10 µM unless noted), 76.9%; in the test with HCT-116 colon, 88.6%. In addition, the growth in the test with HCC-2998 colon is 93.2%; in the test with KM12 colon, 61.8%.

As to `Cc1csc(N/N=C/c2ccncc2)n1`, the growth in the test with T-47D breast was 94%; in the test on BT-549 breast it was 105%; in the test on MDA-MB-435 melanoma, 104%; in the test on SW-620 colon, 103%; with MCF7 breast (10 µM unless noted), 87.1%; in the test with HCT-116 colon, 97.6%. The figures for the growth with HCC-2998 colon and with KM12 colon were 99.9% and 106%, respectively.

Turning to `Cc1cc(O)c2cc3c(O)c(O)ccc3cc2c1`, the growth is 104% in the test on T-47D breast; 109% in the test with BT-549 breast; 123% in the test on MDA-MB-435 melanoma; 114% with SW-620 colon; 139% in the test with MCF7 breast (10 µM); 4.83% (active) and -31.7% (active) with MCF7 breast (100 µM). In addition, the growth with HCT-116 colon is 102%; in the test on HCC-2998 colon, 114%; in the test on KM12 colon it was 108%.

Take `CCN1C(=O)N(CC)C2C1NN=c1s/c(=C\c3ccc(Br)cc3)c(=O)n12` (centres undefined): the growth is 54.3% in the test on T-47D breast; 18.2% with BT-549 breast; -13.6% (active) in the test with MDA-MB-435 melanoma; 23.1% in the test with SW-620 colon; 1.61% (active) with MCF7 breast (10 µM unless noted); 5.14% (active) with HCT-116 colon. For the same compound, the results for the growth with HCC-2998 colon and in the test on KM12 colon were 10.2% and 6.77% (active), respectively.

For `Cc1ccccc1C1CC(=O)c2ccccc2C1C` (centres undefined), the growth in the test with T-47D breast was 107%; in the test with BT-549 breast it was 131%; in the test on MDA-MB-435 melanoma, 91.3%; with SW-620 colon, 99.2%; in the test on MCF7 breast (10 µM unless noted) it was 115%; in the test with HCT-116 colon it was 95.3%. Besides, the growth in the test with HCC-2998 colon was 104%; in the test on KM12 colon, 107%.

Take `O=C1OCC2=C1C(c1ccccc1)c1cc3c(cc1N2CCO)CCC3` (centres undefined): the growth is 37.8% in the test with T-47D breast; -1.32% (active) in the test on BT-549 breast; -31.9% (active) in the test with MDA-MB-435 melanoma; 21.5% with SW-620 colon; -3.45% (active) in the test on MCF7 breast (10 µM unless noted); 4.41% (active) in the test with HCT-116 colon. In addition, the growth is -19.8% (active) in the test on HCC-2998 colon and 11.2% in the test with KM12 colon.

As to `CCOC(=O)Nc1ccc2nc(Sc3ccc(Cl)cc3)sc2c1`, the growth was 36.4% in the test with T-47D breast; 58.5% in the test on BT-549 breast; 1.41% (active) in the test on MDA-MB-435 melanoma; 29% in the test with SW-620 colon; 16.7% with MCF7 breast (10 µM unless noted); 30.5% with HCT-116 colon. For the same compound, the growth with HCC-2998 colon was 57.1%; in the test with KM12 colon, 26.9%.

Turning to `COc1ccc(C(=O)C(CN(C)C)c2ccc(OC)cc2)cc1` (centres undefined), the growth with T-47D breast is 56.7%; in the test on BT-549 breast, 2.74% (active); in the test on MDA-MB-435 melanoma, 43.8%; with SW-620 colon, 11.9%; in the test with MCF7 breast (10 µM unless noted), 18.5%; in the test on HCT-116 colon it was 14.7%. The growth in the test on HCC-2998 colon is 117%; with KM12 colon, 78%.

With `CCCCCCCCCCCCCCCCCC(=O)OCCCCCCCCCCCCC`, the growth is 98.4% with T-47D breast; 133% with BT-549 breast; 109% in the test on MDA-MB-435 melanoma; 117% in the test on SW-620 colon; 114% in the test with MCF7 breast (10 µM unless noted); 111% with HCT-116 colon. For the same compound, the growth in the test on HCC-2998 colon is 113%; in the test on KM12 colon, 105%.

With `COc1cc(C2CC(c3ccc(C)cc3)=NN2C=O)ccc1Oc1ccnc2cc(Cl)ccc12` (centres undefined), the growth is 76% in the test on T-47D breast; 43.8% with BT-549 breast; 99% in the test with MDA-MB-435 melanoma; 102% with SW-620 colon; 79.1% with MCF7 breast (10 µM unless noted); 46.5% in the test on HCT-116 colon. For the same compound, the growth in the test with HCC-2998 colon is 69.6%; in the test on KM12 colon, 104%.

Turning to `Cc1ccccc1NC(=O)c1sc2nc3c(cc2c1N)C(=O)CCC3`, the growth in the test on T-47D breast is 43.9%; in the test on BT-549 breast, 55.6%; in the test on MDA-MB-435 melanoma it was -12.9% (active); with SW-620 colon, 25.4%; in the test on MCF7 breast (10 µM unless noted), 21.7%; in the test on HCT-116 colon, 34.5%. Further, the growth with HCC-2998 colon is 67%; in the test with KM12 colon it was 19.2%.

Turning to `c1cn2cc(-c3ccc4ncn(C5CCCCC5)c4c3)nc(-c3ccc4c(c3)ncn4C3CCCCC3)c2n1`, the growth is -17.7% (active) in the test on T-47D breast; -48.9% (active) with BT-549 breast; -73% (active) with MDA-MB-435 melanoma; -3.82% (active) in the test on SW-620 colon; -3.78% (active) in the test with MCF7 breast (10 µM unless noted); -61.4% (active) in the test with HCT-116 colon. For the same compound, the growth is -93.4% (active) in the test on HCC-2998 colon and -61.1% (active) with KM12 colon.

For `COc1cc(C2CC(c3cccc(Nc4ccnc5cc(Cl)ccc45)c3)=NN2C=O)cc(OC)c1OC` (centres undefined), the growth is -4.07% (active) in the test with T-47D breast; -36% (active) in the test on BT-549 breast; -68.1% (active) in the test on MDA-MB-435 melanoma; 13.1% in the test on SW-620 colon; 2.77% (active) in the test on MCF7 breast (10 µM unless noted); 7.38% (active) in the test with HCT-116 colon. Further, the values for the growth in the test with HCC-2998 colon and in the test on KM12 colon were 37.4% and 9.52% (active), respectively.

`Cc1cc(N)cc(C)c1-c1c(Br)cc(N)cc1Br`: the growth was 36.3% in the test with T-47D breast; 35.8% in the test with BT-549 breast; -44.3% (active) in the test with MDA-MB-435 melanoma; 34.5% in the test on SW-620 colon; 27.1% with MCF7 breast (10 µM unless noted); 23.3% in the test with HCT-116 colon. Also, the growth was 42.3% in the test on HCC-2998 colon and 23.8% with KM12 colon.

With `O=C(CCl)Nc1cc(O)c2c(c1)C(=O)c1cccc(O)c1C2=O`, the growth in the test with T-47D breast was -76.4% (active); with BT-549 breast, -48.4% (active); in the test on MDA-MB-435 melanoma, 13.5%; in the test with SW-620 colon, -73.8% (active); in the test with MCF7 breast (10 µM unless noted), -49.6% (active); with HCT-116 colon, -33.9% (active). For the same compound, the growth in the test on HCC-2998 colon is -42.3% (active); in the test on KM12 colon it was -45.8% (active).

`Cc1c2c(cc3c1[nH]c1ccccc13)C=NCC2`: the growth in the test on T-47D breast was 73.7%; in the test on BT-549 breast it was 79.6%; in the test with MDA-MB-435 melanoma, 94.9%; in the test on SW-620 colon it was 97%; in the test on MCF7 breast (10 µM unless noted) it was 60.8%; in the test with HCT-116 colon, 71.1%. For the same compound, the growth was 96.8% with HCC-2998 colon and 87% in the test with KM12 colon.

(Values after PubChem BioAssay (NCI).)
